# According to the supplement of paper PMC12669032:
# Values without a mark were called inactive.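 The calls were made as follows: active = AUC reduced over 20% with Padj below 0.05 in at least 2 of 3 replicates; inactive = otherwise.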
# Columns and labels:
# Assay in all cases: growth AUC relative to DMSO control (median of replicates) (fraction); higher = more growth (less inhibition), active = hit call of the paper
# Conditions in all cases: 20 µM; 24 h
# Akkermansia muciniphila = test system: Akkermansia muciniphila
# How it was run: (§1)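 Gut bacteria were grown singly in mGAM at 37 °C without oxygen, from OD600 0.05, alongside 20 µM compound in 1% DMSO, and OD600 was read each hour for 24 h. Area under the growth curve was normalised to the median of solvent-only wells per plate, or to row and column medians on the industrial chemical plate. The minimum OD was set to 0 beforehand, and the reported value is the median of three biological replicates grown on separate days.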
# Bacteroides caccae = test system: Bacteroides caccae
# How it was run: as §1
# Bacteroides clarus = test system: Bacteroides clarus
# How it was run: as §1
# Bacteroides dorei = test system: Bacteroides dorei
# How it was run: as §1
# Bacteroides stercoris = test system: Bacteroides stercoris
# How it was run: as §1
# [1] = test system: Bacteroides thetaiotaomicron
# How it was run: as §1
# Bacteroides uniformis = test system: Bacteroides uniformis
# How it was run: as §1
# [2] = test system: Bifidobacterium longum subsp. longum
# How it was run: as §1
# Clostridium difficile = test system: Clostridium difficile
# How it was run: as §1
# Collinsella aerofaciens = test system: Collinsella aerofaciens
# How it was run: as §1
# Coprococcus comes = test system: Coprococcus comes
# How it was run: as §1
# Escherichia coli ED1a = test system: Escherichia coli ED1a
# How it was run: as §1
# Escherichia coli IAI1 = test system: Escherichia coli IAI1
# How it was run: as §1
# Eubacterium rectale = test system: Eubacterium rectale
# How it was run: as §1
# [3] = test system: Fusobacterium nucleatum subsp. animalis
# How it was run: as §1
# Lactobacillus gasseri = test system: Lactobacillus gasseri
# How it was run: as §1
# Lactobacillus paracasei = test system: Lactobacillus paracasei
# How it was run: as §1
# Odoribacter splanchnicus = test system: Odoribacter splanchnicus
# How it was run: as §1
# [4] = test system: Parabacteroides distasonis
# How it was run: as §1
# Parabacteroides merdae = test system: Parabacteroides merdae
# How it was run: as §1
Compound,growth AUC (Akkermansia muciniphila),growth AUC (Bacteroides caccae),growth AUC (Bacteroides clarus),growth AUC (Bacteroides dorei),growth AUC (Bacteroides stercoris),growth AUC [1],growth AUC (Bacteroides uniformis),growth AUC [2],growth AUC (Clostridium difficile),growth AUC (Collinsella aerofaciens),growth AUC (Coprococcus comes),growth AUC (Escherichia coli ED1a),growth AUC (Escherichia coli IAI1),growth AUC (Eubacterium rectale),growth AUC [3],growth AUC (Lactobacillus gasseri),growth AUC (Lactobacillus paracasei),growth AUC (Odoribacter splanchnicus),growth AUC [4],growth AUC (Parabacteroides merdae)
CCOP(=O)(OCC)Oc1ccc(S(C)(=O)=O)cc1,1.01,0.99,0.995,1.01,0.937,0.997,1.03,1.04,0.991,1.01,1.01,0.98,0.977,1.13,0.996,1,0.976,1,1.11,1.03
CCOC(=O)N(C)C(=O)CSP(=S)(OCC)OCC,1.11,1.04,0.999,1.01,1.01,0.994,0.991,0.991,1.01,0.997,1.01,1.01,0.987,0.898,1.1,1.03,1.03,1.03,0.999,0.985
O=C(O)c1c(Cl)ccc2cc(Cl)cnc12,0.898,1,0.983,0.992,0.987,1.02,1,0.961,0.959,0.947,1,1,0.969,0.942,1.02,1.07,0.934,0.988,0.986,0.987
Nc1ccncc1,0.943,0.997,0.997,1.04,1.02,0.981,0.987,0.911,1,1,0.95,0.99,0.983,0.949,0.969,0.897,1,0.974,1.02,1.02
COP1(=S)OCc2ccccc2O1 (stereo not given),1.01,0.973,0.979,0.999,1.02,0.993,0.986,0.972,0.97,1.04,1,0.991,1,1.08,1.12,0.945,0.997,1.04,1.05,0.999
CCOP(=O)(NC(C)C)Oc1ccc(S(C)(=O)=O)c(C)c1 (stereo not given),1.03,1.01,1.04,1.04,1.05,1.02,1.01,0.986,1.04,1.01,1.06,1.03,1.02,1.03,1.03,0.993,1.03,1.05,1.06,1.04
COC(=O)N(OC)c1ccccc1COc1ccn(-c2ccc(Cl)cc2)n1,0.936,0.803,0.91,0.972,1.09,0.91,0.861,1.03,0.989,1,0.998,1.02,0.99,1.1,1.19,0.88,0.988,0.881,0.57 (active),0.911
O=C1C2(Cl)C3(Cl)C4(Cl)C(Cl)(Cl)C5(Cl)C3(Cl)C1(Cl)C5(Cl)C24Cl (stereo not given),0.849,0.0318 (active),0.02 (active),0.0186 (active),0.00866 (active),0.0105 (active),0.0112 (active),0.28 (active),0.0161 (active),0.0984 (active),0.0378 (active),0.98,0.969,0.696,0.757,0.135 (active),0.061 (active),0.0248 (active),0.0157 (active),0.0229 (active)
CC(C)(C)C(O)C(Oc1ccc(-c2ccccc2)cc1)n1cncn1 (mixture of isomers),1.01,0.919,0.874,0.926,1.11,0.938,0.899,0.847,0.924,0.995,1,1.01,1.05,0.964,1.07,0.949,0.958,0.952,0.918,0.976
CCCCCCCCCc1ccc(O)cc1,1.02,1.03,0.739 (active),1.01,0.0469 (active),1.01,0.289 (active),0.929,1.03,0.925,0.989,0.998,1.01,0.968,0.989,0.904,1.01,0.841,0.885,0.971
CC[C@H]1CCCC(O[C@H]2CC[C@H](N(C)C)[C@@H](C)O2)[C@@H](C)C(=O)C2=C[C@@H]3[C@@H](C=C(C)[C@@H]4C[C@@H](O[C@@H]5O[C@@H](C)[C@H](OC)[C@@H](OC)[C@H]5OC)C[C@@H]34)[C@@H]2CC(=O)O1.CC[C@H]1CCCC(O[C@H]2CC[C@H](N(C)C)[C@@H](C)O2)[C@@H](C)C(=O)C2=C[C@@H]3[C@@H](C=C[C@@H]4C[C@@H](O[C@@H]5O[C@@H](C)[C@H](OC)[C@@H](OC)[C@H]5OC)C[C@@H]34)[C@@H]2CC(=O)O1 (stereo not given in full),0.986,1.01,0.979,1.04,0.888,1,0.987,0.889,1.03,0.958,0.973,0.963,0.966,0.985,0.995,0.879,0.902,1.04,1.01,0.925
COC(=O)c1ccccc1S(=O)(=O)NC(=O)Nc1nc(C)cc(C)n1,1.07,0.962,0.988,0.968,0.859,0.979,1.02,1.1,1,0.949,1,0.993,0.985,1.07,1,0.94,0.948,1.07,1.04,0.987
OCC1C(CO)C2(Cl)C(Cl)=C(Cl)C1(Cl)C2(Cl)Cl (stereo not given),0.817,0.721 (active),0.818,0.859,0.259,0.799 (active),0.275 (active),1.04,0.901,0.947,0.934,0.994,0.975,1.07,1,0.827,1.01,0.59 (active),1.09,0.892
CNC(=O)Oc1ccccc1C(C)C,1.08,1.01,1.04,1.03,1.23,1.01,1.01,0.965,1.02,0.986,1.04,1.01,1.02,1.07,1.07,1.04,0.861,1.03,0.998,1.03
CNC(=O)O/N=C/C(C)(C)S(C)=O (stereo not given),0.978,1.04,0.991,1.01,1.02,0.988,1.03,0.935,1.01,1.02,0.987,0.993,1,1.08,0.996,1.01,1.01,0.955,1.02,1
CCOP(=S)(NC(C)CC)Oc1cc(C)ccc1[N+](=O)[O-] (stereo not given),0.974,0.947,0.946,1.01,0.865,0.955,0.917,0.965,1.03,0.985,0.967,0.97,0.964,0.919,0.865,0.974,0.984,0.904,0.733 (active),0.967
